Test results: PubChem BioAssay AID743195 (National Center for Advancing Translational Sciences (NCATS), 2013)
Some of the results follow. Results filed as inconclusive are left out. Active and inactive are the calls of the source. Calls follow the shape of the dose curve; as a rule, active = well fitted inhibition curve with a large enough effect; inconclusive = small, poorly fitted or top-dose-only effect; inactive = no such curve, though single readings can be large or run the other way.

What follows are molecules tested against Aldehyde dehydrogenase 1A1 (Homo sapiens) (UniProt P00352) (assay: Extended Characterization of HPGD Inhibitors: Counterscreen Against ALDH1A1). Conditions: recombinant ALDH1A1, NADH fluorescence, propionaldehyde/NAD+.
Sequence of Aldehyde dehydrogenase 1A1 (Homo sapiens) (P00352 whole entry, looked up): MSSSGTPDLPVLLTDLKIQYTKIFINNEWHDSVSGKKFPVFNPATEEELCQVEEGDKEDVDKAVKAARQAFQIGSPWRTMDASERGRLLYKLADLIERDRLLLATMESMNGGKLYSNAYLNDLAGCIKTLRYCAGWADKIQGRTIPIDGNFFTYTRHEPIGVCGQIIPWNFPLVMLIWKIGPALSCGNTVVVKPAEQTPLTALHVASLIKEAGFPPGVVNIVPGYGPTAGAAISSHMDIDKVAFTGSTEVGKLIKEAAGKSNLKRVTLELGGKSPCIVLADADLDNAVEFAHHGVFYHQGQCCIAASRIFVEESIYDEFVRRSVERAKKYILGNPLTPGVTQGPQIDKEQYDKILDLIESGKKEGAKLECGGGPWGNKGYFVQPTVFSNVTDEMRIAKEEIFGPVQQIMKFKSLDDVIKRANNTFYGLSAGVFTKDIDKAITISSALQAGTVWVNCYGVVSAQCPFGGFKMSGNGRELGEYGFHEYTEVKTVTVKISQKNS
Description: The central role of HPGD is to inactivate prostaglandins such as prostaglandin E2 (PGE2) or prostaglandin D2 (PGD2). These prostaglandins are involved in a number of processes, including inflammation, differentiation, and cellular signaling, which makes HPGD an important target for pharmacological intervention. Aldehyde dehydrogenase 1 family, member A1 (ALDH1A1) catalyzes the NAD+ dependent oxidation of a variety of endogenous and exogenous aldehydes to the corresponding carboxylic acids. The enzyme is the critical step in the metabolic activation of retinoic acid, which plays an essential role as a nuclear receptor ligand. […] ALDH1A1 shares some homology with HPGD, and it served as a suitable anti-target of HPGD to determine chemical probe selectivity. The assay system is similar to the HPGD primary screening protocol. Inhibition of ALDH1A1 activity was screened by utilizing propionaldehyde as an electron donor and NAD+ as an electron acceptor/cofactor. An increase in the fluorescence intensity due to conversion of NAD+ to NADH was used to measure the enzyme activity. NIH Chemical Genomics Center [NCGC] NIH Molecular Libraries Probe Centers Network [MLPCN] MLPCN Grant: MH084681 Assay Submitter (PI): Structural Genomics Consortium
3 uL of enzyme (final concentration 50 nM) or buffer were dispensed into a 1,536-well solid-bottom black plate (Greiner Bio One, Monroe, NC) followed by pin-tool transfer (23 nL) of compound (final concentration range 324 pM to 57.2 uM) and control (Bay 11-7085 (CID-5353432), final concentration range 1.31 nM to 2.86 uM). Samples were incubated (RT, protected from light) for 15 minutes followed by a 1 uL substrate addition of NAD+ and Propionaldehyde (final concentrations of 1 mM and 80 uM, respectively). Plates were centrifuged at 1,000 rpm for 15 seconds, then read in kinetic mode on a ViewLux High-throughput CCD imager (Perkin-Elmer) equipped with standard UV fluorescence optics (340 nm excitation, 450 nm emission) for 10 minutes at 5 minute intervals. Data were normalized (Read […] - Read 10 min) against no-enzyme (positive) and enzyme-containing (neutral) wells.

With `Cc1ccc(N2CCN(C(=S)Nc3cc(C)ccn3)CC2)cc1` as the molecule, how does the Potency read?
The Potency was 3.83 µM (active).

With `COc1cccc(NC(=S)N2CCN(c3ccccc3C(F)(F)F)CC2)n1` as the molecule, how does the Potency read?
The Potency was 2.15 µM (active).

`Cc1cc(C)nc(NC(=S)N2CCN(c3ccc4nonc4c3)CC2)c1` was tested. Which Potency did it give?
Its Potency is 12.1 µM (active).

How did the Potency turn out when `Cc1cc(C)nc(NC(=S)N2CCN(c3cccc(C(F)(F)F)c3)CC2)c1` was run?
The Potency was 15.2 µM (active).

With `Cc1cc(C)nc(NC(=S)N2CCN(c3ccc(Cl)cc3F)CC2)c1` as the molecule, how does the Potency read?
Its Potency is 4.82 µM (active).

For `FC(F)(F)c1cccc(N2CCN(C(=S)Nc3ccncc3)CC2)c1`, which Potency is on record?
The Potency was 27.1 µM (active).

`COc1ccnc(NC(=S)N2CCN(c3ncc(C(F)(F)F)cc3Cl)CC2)c1` was tested. Which Potency did it give?
The Potency was 1.92 µM (active).

`Cc1cc(C)nc(NC(=S)N2CCN(c3cccc(C#N)c3)CC2)c1` was tested. Which Potency did it give?
Its Potency is 3.83 µM (active).

`COc1cccc(NC(=S)N2CCN(c3ccc(Cl)cc3Cl)CC2)n1` was tested. Which Potency did it give?
Its Potency is 1.08 µM (active).

`Cc1cc(C)nc(NC(=S)N2CCN(c3ccc(Cl)cc3C(F)(F)F)CC2)c1` was tested. Which Potency did it give?
Its Potency is 7.64 µM (active).
